IMPase inh: cell-permeable inhibitors of inositol monophosphatase (IMPase); CHO-M1 cells, IP1 accumulation, HTRF TR-FRET ratio; inhibition (IP1 accumulation), % at 46.1 µM; 120,000 tested, under 10 active; AID 901; active means well fitted curve in the direction sought with a large enough effect in the signal ratio, not every such curve was filed as active; inconclusive means small, poorly fitted or top-dose-only effect, or a change in a side signal; inactive means no such curve, though single readings can be large or run the other way; the % refers to the signal ratio;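 further: cells stimulated with carbachol in lithium chloride buffer; plate controls were DMSO basal wells for no effect and reference inhibitor wells for full effect; higher means more IMPase inhibition seen as more IP1 and lower FRET ratio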
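Measured: the HTRF emission ratio (665/620 nm) plus the 620 nm donor channel, each fitted to the Hill equation to give AC50. Cells were CHO-M1 given compounds up to 46 uM and a 30 min carbachol stimulation at 37C.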
HPGD inh: blocks human HPGD enzyme activity; purified HPGD, NADH fluorescence kinetic, PGE2 substrate; AID 894; 4.3% of 150,000 active; Potency, µM, without a hit: at the highest dose activity change, negative = inhibition, hits mostly inhibitors; P15428; active means well fitted inhibition curve with a large enough effect, not every such curve was filed as active; inconclusive means small, poorly fitted or top-dose-only effect, or another doubt; inactive means no such curve, though single readings can be large or run the other way; further: potency means the concentration at half of the fitted maximal effect; on the % scale 0 is the no-effect control and ±100 the full control effect
Target sequence (P15428 whole entry, looked up): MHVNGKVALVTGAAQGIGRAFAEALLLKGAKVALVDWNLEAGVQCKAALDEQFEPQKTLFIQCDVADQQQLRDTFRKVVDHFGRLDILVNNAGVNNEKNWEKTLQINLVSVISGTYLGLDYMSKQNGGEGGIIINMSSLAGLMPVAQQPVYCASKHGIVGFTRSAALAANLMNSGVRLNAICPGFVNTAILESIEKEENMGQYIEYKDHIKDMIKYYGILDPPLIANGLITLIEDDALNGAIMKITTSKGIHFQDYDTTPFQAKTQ
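NADH formation kinetics: reaction with 30 uM PGE2 and 1 mM NAD+ (final), 20 nM enzyme, Tris-HCl pH 8 with Tween 20, after 15 min compound preincubation at room temperature. Fluorescence change, last versus first of five reads.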
HTT aggregate: mutant huntingtin aggregation inhibition; Potency, µM (top dose mostly 46.1 µM), for the others: at the highest dose activity change, negative = inhibition, most hits filed as inhibitors; AID 1688; 1.1% of 220,000 active; PC12 HttQ103-GFP aggregates, Acumen cytometry, 40 h; further: potency means the concentration at half of the fitted maximal effect; on the % scale 0 is the no-effect control and ±100 the full control effect; nearly all actives have a fitted effect of over 60% in size
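Aggregate formation scored by laser-scanning cytometer (488 excitation, 500–530 emission) in lysed PC12 cells expressing Q103-GFP after 100 nM tebufenozide induction; library tested in dose series, with ATPLite reagent added in the multiplex.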
IMPase Li cell: cell-permeable IMPase inhibitors with lithium potentiation. 0.35% of 210,000 active. Potency, µM (top dose mostly 59.4 µM), for inactives: at the top dose activity, negative = IMPase inhibition, hits mostly inhibitors. CHO-M1 cells, IP1 TR-FRET (IP-One), carbachol + lithium. AID 1457;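 further: IP1 builds up when IMPase is blocked and the TR-FRET signal falls; potency means the concentration at half of the fitted maximal effect; plate controls were basal vehicle for no effect and high inhibitor control for full effect; nearly all actives have a fitted effect of over 50% in size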
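Readout is a homogeneous TR-FRET IP1 immunoassay (Ex 320, Em 665 and 620), where raised cytosolic IP1 lowers signal. Cells were CHO-M1 treated 30 min at 37C with test compounds plus a little lithium; AC50 values came from Hill-equation fitting.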
HTT cytoprotect: Huntington cell model cytoprotection by ATP luminescence. Potency, µM (doses to about 56.4 µM), for the others: cytoprotection (ATP increase), hits mostly activators. 0.14% of 230,000 active. PC12 HTT-Q103 induced, cytoprotection, ATP luminescence, 40 h; further: potency means the concentration at half of the fitted maximal effect; % of control where 0% means no effect; nearly all actives have a fitted effect of over 45% in size
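Rat PC12, Q103 Htt exon1-GFP fusion, ecdysone promoter; tebufenozide inducer 100 nM final; compound titration; qHTS, 1500 cells/well; ATPlite luminescent read.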
ALDH1A1 block: blocks purified human ALDH1A1 activity; P00352; Purified ALDH1A1, NADH fluorescence, propionaldehyde substrate; Potency, µM (highest dose often 75.3 µM), for the others: top-dose activity, negative = inhibition, most hits filed as inhibitors; 7.3% of 220,000 active; AID 1030; active means well fitted inhibition curve with a large enough effect, not every such curve was filed as active; inconclusive means small, poorly fitted or top-dose-only effect, or another doubt; inactive means no such curve, though single readings can be large or run the other way;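 further: potency means the concentration at half of the fitted maximal effect; plate controls were no enzyme wells and a reference inhibitor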
Target sequence (P00352 whole entry, looked up): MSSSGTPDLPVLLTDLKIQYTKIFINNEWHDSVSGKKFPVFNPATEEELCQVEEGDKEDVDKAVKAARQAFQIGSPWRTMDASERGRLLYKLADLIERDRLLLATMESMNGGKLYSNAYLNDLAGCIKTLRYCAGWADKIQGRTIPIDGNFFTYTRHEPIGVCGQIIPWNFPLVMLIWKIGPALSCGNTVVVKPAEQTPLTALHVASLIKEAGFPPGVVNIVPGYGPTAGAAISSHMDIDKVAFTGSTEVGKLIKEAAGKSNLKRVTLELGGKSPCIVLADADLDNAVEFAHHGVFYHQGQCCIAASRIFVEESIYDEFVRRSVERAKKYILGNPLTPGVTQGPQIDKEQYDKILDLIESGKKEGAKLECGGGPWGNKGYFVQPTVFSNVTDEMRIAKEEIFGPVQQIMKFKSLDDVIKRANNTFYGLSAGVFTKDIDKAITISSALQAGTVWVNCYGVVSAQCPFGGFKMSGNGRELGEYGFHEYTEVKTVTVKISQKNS
The depositor's hits bear a star; ? = inconclusive; nt = not tested or not shown; [ ] = remark or other dose. Shown are actives, neighbours in structure and some others; about 9.4% of the full set was active somewhere. Unless noted, the call rests on the fitted dose curve; in most records, active means well fitted curve in the direction sought with a large enough effect; inconclusive means small, poorly fitted or top-dose-only effect, or another doubt; inactive means no such curve, though single readings can be large; an effect the other way counts as inactive or inconclusive.

SMILES	IMPase inh	HPGD inh	HTT aggregate	IMPase Li cell	HTT cytoprotect	ALDH1A1 block
Cc1ccc(Nc2nc(N)nc(CN3CCN(c4ccccc4F)CC3)n2)cc1	-9	-11%	?	-15%[38.3 µM]	-19%	32µM*
COc1ccccc1NC(=O)N1CCN(c2cc(-c3ccccc3)nc3ncnn23)CC1	-1	-8%	10µM*	7%[38.3 µM]	?	-5%
COc1ccc(/C=C/C(=O)Nc2nc3n(n2)C(c2ccccc2)C=C(c2ccccc2)N3)cc1 (stereo not drawn)	-2	nt	nt	nt	nt	nt
Cc1ccc(CNC(=O)CCC2CCCN(C(=O)CCC(F)(F)F)C2)o1 (stereo not drawn)	nt	nt	4%[9.22 µM]	-2%	17%[10 µM]	?
CC1(C)OC(=O)C(=NNc2ccc(Br)cc2)C(=O)O1	nt	-15%	24%	0%	nt	13µM*
FC(F)(F)C(F)(F)C(F)(F)C(F)(F)C(F)(F)C(F)(F)F	nt	nt	1%	nt	10%	nt
COc1ccc(C(=O)N2CCC3(CCN(Cc4cc(C(F)(F)F)cc(C(F)(F)F)c4)CC3)CC2)cc1	nt	-15%	nt	13%	?	1%
COc1ccc(C2C(C(=O)N3CCC(C(N)=O)CC3)CC(=O)N2c2ccc(OC)cc2)cc1 (stereo not drawn)	nt	nt	23%	-5%	-8%	?
O=C(COc1ccccc1)NCc1ccccc1	9	28µM*	4%	24%[38.3 µM]	3%	-12%
CC(C)(C)C(=O)Cn1ncc(Cl)c(Cl)c1=O	nt	nt	?	3%	-182%	?
COc1ccccc1C(=O)Nc1nnc(-c2ccc(F)cc2)o1	4	-6%	7%	5%[38.3 µM]	-23%	4%
CC(=O)c1cccc(NC(=O)Nc2ccc(C(=O)N3CCOCC3)cc2)c1	-1	13µM*	10µM*	-4%	-9%[10 µM]	?
CCCn1c(NCc2cc(OC)ccc2OC)nc2ccccc21	12	-9%	20µM*	8%[38.3 µM]	-15%[0.074 µM]	?
CC(=O)Nc1ccc(C2=NN(CC#N)C(=O)SC2)cc1	6	-5%	10%	-10%[38.3 µM]	4%	0%
Cc1ccc(COc2ccsc2C(=O)NNC(N)=S)cc1	nt	nt	13%	10%	-16%	3%
C=CCn1c(/N=C/c2ccc(N(C)C)cc2)nc2ccccc21	1	nt	5%	nt	-14%	4%
Cn1c(C(=O)OCC(=O)NCc2cccs2)cc2sccc21	?	-21%	-6%	14µM*	-13%	-7%
Cc1ccc(Cl)cc1-c1ccc(C=Nc2ccc(N3CCOCC3)cc2)o1	nt	?	1%	?	7%[10 µM]	10µM*
COc1ccc(C(=O)Nc2nc3c(s2)Cc2cc(OC)ccc2-3)cc1	-2	-13%	-11%	0%[38.3 µM]	-17%	22µM*
CCOC(=O)CNC(=O)CSc1nc(-c2ccccc2)ns1	nt	nt	3%	6%	nt	25µM*
O=C1c2ccccc2CC1Sc1nnc(-c2ccncc2)o1 (stereo not drawn)	13	?	-10%	16%[38.3 µM]	29%	1µM*
NC(=O)Cc1nc2scc(-c3ccccc3)c2c(=O)[nH]1	nt	nt	-3%[9.22 µM]	-3%	-11%	13µM*
COc1ccc(S(=O)(=O)N(CC(=O)Nc2ccc(S(=O)(=O)N3CCOCC3)cc2)Cc2ccc(F)cc2)cc1	nt	-7%	8%	5%	-23%[10 µM]	?
COc1ccc(C(=O)NN)cc1	nt	nt	-22%[9.22 µM]	nt	-5%[10 µM]	nt
O=C(c1cc([N+](=O)[O-])ccc1Cl)N1CCN(c2ccccc2)CC1	10	-12%	-9%	-1%	?	?
SMILES	IMPase inh	HPGD inh	HTT aggregate	IMPase Li cell	HTT cytoprotect	ALDH1A1 block
Cc1ccc(-n2ncc3c(NCc4ccccn4)ncnc32)c(C)c1	-10	13µM*	0%	14%[38.3 µM]	-7%[10 µM]	?
O=[N+]([O-])c1ccc(N/N=C/c2cn(Cc3ccc(F)cc3)c3ccccc23)nc1	0	-21%	9%	41%	-19%[10 µM]	18µM*
Cc1ccc(Sc2ccc(N)cn2)cc1	nt	nt	13%[9.22 µM]	nt	-2%[10 µM]	0%
Cc1sc(NC(=S)NC(=O)CCc2ccccc2)c(C(N)=O)c1C	nt	-15%	?	11µM*	-69%[10 µM]	?
COc1cc2c(cc1OC)-c1nnnn1C(C)(C)C2	4	-10%	-1%	24%[38.3 µM]	10%[1.9 µM]	?
CN(CCNC(=O)c1cn(C)c2ccc(S(=O)(=O)N3CCCC3)cc2c1=O)CCc1ccccc1	8	-7%	14%	1%[38.3 µM]	-21%	32µM*
CCCn1c(-c2ccc(F)cc2)nc2c(NCCCN(C)C)nc(C)nc21	nt	-27%	nt	-11%	5%	?
Cc1cc(N(CCO)CCO)nc(-n2nc(C)cc2C)n1	3	-11%	-1%	-9%[38.3 µM]	-15%	11µM*
O=C1CCCC/C1=N\Nc1ccc(C2CCCCC2)cc1	nt	nt	-2%[9.22 µM]	nt	-19%[10 µM]	nt
CSc1nc(C)c(Oc2ccccc2)c(=O)n1C	0	13µM*	-2%	24%[38.3 µM]	-3%[10 µM]	13%
CC1(C)NC(=O)N(CCCCOc2ccc3ccccc3c2Cl)C1=O	-1	-28%	-57%	32%[38.3 µM]	7%	18µM*
CCOC(=O)c1c(C)[nH]c(C2=NNC(=Nc3ccccc3)SC2)c1C	7	nt	2%	nt	24%[10 µM]	13µM*
O=C(c1nn(Cc2ccccc2)c(=O)c2ccccc12)N1CCN(c2ccccn2)CC1	10	-7%	-13%	9%[38.3 µM]	-18%	?
Cc1cccc(-n2cc(CN(C)Cc3nccn3C)c(-c3cccc(F)c3)n2)c1	nt	nt	5%[9.22 µM]	11%	9%[10 µM]	?
COc1ccc2c(c1)-c1nc(/N=C/c3ccc(O)c(OC)c3)sc1CC2	nt	-26%	-10%	3%	10%[10 µM]	25µM*
O=C(C(Cc1ccccc1)n1cccc1)N1CCN(c2ccccc2)CC1 (stereo not drawn)	10	-11%	?	22%[38.3 µM]	-38%	-8%
O=C1C(=O)N(CCN2CCOCC2)C(c2ccccn2)/C1=C(/O)c1ccccc1 (stereo not drawn)	-8	-20%	0%	25%[38.3 µM]	-36%	3.5µM*
COc1cc(OC)cc(-c2nnc(SCc3cccc(C(=O)O)c3)o2)c1	-3	11µM*	-7%	31%[38.3 µM]	-28%	-13%
O=C(COc1ccccc1)Nc1ccc2c(c1)C(=O)N(CC1CCCO1)C2=O (stereo not drawn)	nt	nt	7%	-4%	-25%	?
COC(=O)C/C=C\[C@@H](C)[C@@H](/C=N\O[C@@H](C)CN1CCCc2nc(C)c(C)cc21)NS(=O)(=O)c1ccc(C)cc1	nt	nt	nt	nt	-4%[10 µM]	?
CC(C)NC(=O)CN1CCN(C(=O)CCl)CC1	nt	nt	-1%	5%	-39%	3.2µM*
